ELG1 repair inh: qHTS screen for small molecules that inhibit ELG1-dependent DNA repair in human embryonic kidney (HEK293T) cells expressing luciferase-tagged ELG1 | AID 504467, 2011 | HEK293T ELG1-luciferase reporter, luminescence, 16 h; DNA damage induced by 5-fluorouridine | Potency, µM (highest dose often 46.1 µM), inactives show at the highest dose activity change, negative = inhibition, hits mostly inhibitors | 2.3% of 330,000 active; note: % is set by controls: 0 for no effect and ±100 for the full control effect; nearly all actives have a fitted effect of over 55% in size
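Step one: seed 2,000 cells per well. Step two: pin-transfer compound or DMSO alongside 5-fluorouridine. Step three: incubate 16 hr, 37 °C, 5% CO2. Step four: add ONE-Glo, wait 30 min, read luminescence.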
FLuc modulator: qHTS profiling assay for firefly luciferase inhibitor/activator using purifed enzyme and Km concentrations of substrates (counterscreen for miR-21 project). Luciferin 4-monooxygenase (Photinus pyralis), P08659. purified FLuc, Km substrates, luminescence inhibition. Potency, µM (series often up to 57.5 µM), for the others: at the top dose activity change, negative = inhibition, actives largely listed as inhibitors. 6.9% of 360,000 active;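 note: plate controls were vehicle for no effect and reference inhibitor for full effect; nearly all actives have a fitted effect of over 55% in size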
Target sequence (P08659 whole entry, looked up): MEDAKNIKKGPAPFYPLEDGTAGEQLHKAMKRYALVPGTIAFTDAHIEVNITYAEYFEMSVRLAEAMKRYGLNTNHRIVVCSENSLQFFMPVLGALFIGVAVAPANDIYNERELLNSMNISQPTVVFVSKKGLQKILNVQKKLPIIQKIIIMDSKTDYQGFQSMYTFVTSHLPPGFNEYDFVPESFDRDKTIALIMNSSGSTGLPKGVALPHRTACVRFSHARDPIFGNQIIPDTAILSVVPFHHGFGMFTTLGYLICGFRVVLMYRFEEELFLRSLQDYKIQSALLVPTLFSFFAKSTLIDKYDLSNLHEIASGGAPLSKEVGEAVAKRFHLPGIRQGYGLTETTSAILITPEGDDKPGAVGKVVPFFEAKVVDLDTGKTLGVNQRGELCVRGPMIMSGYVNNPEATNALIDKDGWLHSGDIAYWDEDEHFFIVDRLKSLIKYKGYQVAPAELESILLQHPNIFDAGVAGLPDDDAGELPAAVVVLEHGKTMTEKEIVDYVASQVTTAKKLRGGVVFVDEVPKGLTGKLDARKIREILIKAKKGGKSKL
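Purified P. pyralis luciferase (10nM final) with 10uM D-luciferin and 10uM ATP (Km levels) in 50mM Tris acetate pH 7.5, 10mM Mg acetate, 0.01% Tween-20, 0.05% BSA; qHTS 6-point titration, ~60 µM downward; luminescence read.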
SMN2 splice up: qHTS Assay for Enhancers of SMN2 Splice Variant Expression | Potency, µM (highest dose often 46.1 µM), for inactives: at the top dose activity change, positive = activation, actives largely listed as activators | HEK293 SMN2-luciferase splicing reporter, luminescence, 30-36 h | 2.8% of 210,000 active; note: % of control where 0% means no effect; nearly all actives have a fitted effect of over 55% in size
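HEK293 cells carry an SMN2 […]–luciferase reporter in which exon 7 inclusion puts luciferase in frame. Cells were plated 10-12 h before compound addition, then incubated 30-36 h at 37C. ONE-Glo luminescence was read; sodium butyrate at 4.5 mM final served as control.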
NPC1 prom act: qHTS Assay for NPC1 Promoter Activators; Huh7 NPC1 promoter luciferase reporter, 24 h; Potency, µM (top dose mostly 9.22 µM), without a hit: at the top dose activation, actives largely listed as activators; 2.4% of 320,000 active; AID 485313, 2010; note: % of control where 0% means no effect; nearly all actives have a fitted effect of over 60% in size
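Luminescence from an NPC1 promoter-driven luciferase reporter in stably transfected Huh7 cells was measured after 24 h compound treatment at 37 °C, followed by 10 min ambient incubation with luciferase detection reagent.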
Rab9 promoter act: qHTS Assay for Rab9 Promoter Activators | Huh7 Rab9 promoter-luciferase reporter, luminescence, 24 h | Potency, µM (highest dose often 9.22 µM), for the others: at the highest dose activation, negative = inhibition, most hits filed as activators | 2.8% of 320,000 active; note: % of control where 0% means no effect; nearly all actives have a fitted effect of over 60% in size
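Promoter activation is measured as luciferase luminescence in Huh7 cells stably transfected with a Rab9 promoter–luciferase construct, following 24 h compound exposure at 37 °C and 10 min reagent incubation at ambient temperature.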
ELG1 genotoxic: qHTS screen for small molecules that induce genotoxicity in human embryonic kidney (HEK293T) cells expressing luciferase-tagged ELG1; HEK293T ELG1-luciferase reporter, luminescence, 16 h; Potency, µM (top dose mostly 46 µM), without a hit: at the top dose activity change, positive = activation, actives largely listed as activators; 1.3% of 330,000 active; AID 504466, 2011; note: % of control where 0% means no effect; nearly all actives have a fitted effect of over 60% in size
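ELG1-luciferase HEK293T cells, 2,000/well; compound pinned in; 16 hr, 37 °C, 5% CO2; ONE-Glo, 30 min RT; luminescence on CCD imager.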
Active calls of the source: *; ? = inconclusive; · = no result given; [ ] = dose if it differs, or a comment. Shown are actives, neighbours in structure and some others; about 9.4% of the full set was active somewhere. Calls come from the whole dose curve; as a rule, active = well fitted curve in the direction sought with a large enough effect; inconclusive = small, poorly fitted or top-dose-only effect, or another doubt; inactive = no such curve, though single readings can be large; an effect the other way counts as inactive or inconclusive. Potency is the fitted concentration of half-maximal effect.

SMILES | ELG1 repair inh | FLuc modulator | SMN2 splice up | NPC1 prom act | Rab9 promoter act | ELG1 genotoxic
CCc1ccc(/C=c2\s/c(=C\C(=O)C(C)(C)C)[nH]c2=O)cc1 | ? | ? | 9.8% | 12.1% | -4.3% | -12.7%
CCOC(=O)c1c(NC2=NS(=O)(=O)c3ccccc32)sc2c1CCCCC2 | ? | -0.3% | · | 1.41µM* | ? | 1.0%
COc1cc(NC(=O)c2cc3nc(-c4ccc(C)cc4)cc(C(F)(F)F)n3n2)cc(OC)c1OC | · | -0.2% | 6.7% | · | · | ·
COc1cc(C(=O)Nc2ccc(C)cn2)ccc1OCC(=O)N1CCOCC1 | ? | 16.9µM* | · | 1.7% | 2.1% | 6.8%
COc1ccc(NC(=O)CCc2c(C)nn(-c3ccc(N4CCCC4)nn3)c2C)cc1Cl | · | 21.3µM* | · | · | · | ·
O/N=C/c1ccc(OCc2ccccc2)c(Br)c1 | ? | 7.57µM* | 15.8µM* | 18.8% | 3.16µM* | 14.6µM*
COc1ccc(C2C3=C(Nc4ncnn42)c2ccccc2CCC3)cc1 (stereo not drawn) | 2.8% | 0.2% | · | -5.8% | 5.2% | 13.3%
CCN(CC)c1ccc(/C=N/NC(=O)c2ccoc2C)cc1 | ? | 1.07µM* | · | 0.501µM* | ? | 0.731µM*
O=C(Nc1cc(S(=O)(=O)N2CCOCC2)ccc1N1CCCCC1)c1ccccc1 | ? | 3.5% | · | -3.0% | -6.5% | -8.5%
Cc1ccc2oc(C(=O)NCCC3CCCCO3)c(C)c2c1 (stereo not drawn) | ? | 2.69µM* | · | 0.562µM* | 0.447µM* | 3.66µM*
O=C(c1cc(-c2cccs2)on1)N1CCCc2ccccc21 | ? | 16.9µM* | 21.5% | 13.8% | 22.5% | ?
Cc1ccccc1C(=O)O/N=C(\N)c1cccc([N+](=O)[O-])c1 | ? | 0.601µM* | ? | ? | 4.47µM* | ?
COc1ccc(C(=O)Nc2ccccc2C(=O)N/N=C/c2ccco2)cc1 | ? | 0.477µM* | · | 16.0% | ? | ?
CC(=O)N1c2ccc(S(=O)(=O)NCCC(=O)Nc3ccc(Br)c(C)c3)cc2CC1C (stereo not drawn) | · | -13.3% | · | · | · | ·
O=C(Nc1ccccc1C(=O)Nc1ccccn1)c1ccc([N+](=O)[O-])cc1 | -15.9% | -5.1% | -2.0% | -1.3% | -4.8% | 3.5%
C=C1c2cccc(O)c2C(O)=C2C(=O)[C@@]3(O)C(O)=C(C(N)=O)C(=O)[C@@H](N(C)C)[C@@H]3[C@@H](O)[C@H]12 | · | · | 4.3%[20.6 µM] | · | · | ·
Fc1ccc(-n2cc(-c3ccccc3)c3c(N4CCOCC4)ncnc32)cc1 | 20.6µM* | ? | -58.3% | -2.6% | 2.3% | -10.5%
N/C(=N\OC(=O)CC1CCCCC1)c1cccc(Br)c1 | ? | 2.69µM* | · | 14.0% | 16.2% | 15.5%
CCOc1ccc(NC(=O)C2CCCN(c3nnc(-n4c(C)ccc4C)s3)C2)cc1 (stereo not drawn) | · | 0.1% | -10.7% | · | · | ·
O=C(Nc1ccc(N=Nc2ccccc2)c(NC(=O)C2CCCO2)c1)C1CCCO1 (stereo not drawn) | 9.2µM* | -14.4% | -15.6% | -1.8% | -2.7% | -9.8%
CN(C)N1C(N)=C(C#N)C(c2cccc3ccccc23)C2=C1CC(c1ccccc1)CC2=O (stereo not drawn) | 16.4µM* | 10.5% | 12.1%[1.84 µM] | -0.8% | 3.7% | -4.1%
Cc1ccc(C(=O)/C=C2/NC(=O)CS2)cc1 | ? | 6.75µM* | 20µM* | 24.6% | ? | 16.6%
Cc1ccc(NC(=O)COc2ccc(N(C)C(=O)C(C)(C)C)cc2)cc1S(=O)(=O)N1CCCCC1 | 8.2µM* | · | · | · | · | -7.2%
COc1ccc([C@@H](C)C(=O)c2ccc(O)cc2O)cc1 | · | · | -12.5% | · | · | ·
O=C(Nc1cccc(C(=O)O)c1)/C(=C\c1ccccc1)NC(=O)c1ccccc1 | 17.2% | -10.1% | -2.2% | -1.3% | ? | -1.6%
SMILES | ELG1 repair inh | FLuc modulator | SMN2 splice up | NPC1 prom act | Rab9 promoter act | ELG1 genotoxic
COc1cc(NC(=O)c2ccccc2Cl)ccc1NC(=O)c1ccco1 | ? | 10.7µM* | 22.4µM* | 2.51µM* | 2.82µM* | ?
CCOc1ccc2c(c1)C(=O)c1cc(OCC(=O)O)ccc1-2 | ? | 3.38µM* | · | 14.3% | 2.2% | -7.6%
O=C(C1CCC1)N1CCc2cc(S(=O)(=O)NCc3ccc(F)cc3)ccc21 | · | -1.1% | -8.2% | · | · | ·
CC(=O)Nc1ccc2c(CSc3nnc(-c4cccnc4)n3-c3ccc(C)cc3C)cc(=O)oc2c1 | 9.2µM* | 0.4% | 15.1% | -1.7% | -5.9% | -2.9%
Cc1ccc(NC(=O)CN2CCC(C(=O)c3ccc4c(c3)OCCO4)CC2)cc1 | 0.0% | -4.4% | -3.1% | 0.8% | 0.2% | 0.3%
COc1ccccc1-c1cc(C(=O)N/N=C/c2sccc2C)c2ccccc2n1 | 11.6µM* | -2.1% | 12.3% | -0.9% | -1.1% | -0.9%
Cc1cc(C(=O)COC(=O)c2ccc(O)cc2)c(C)n1Cc1ccco1 | ? | 3.38µM* | 22.4µM* | 3.55µM* | 2.51µM* | ?
Cc1cccc(C)c1OCc1cc(C(=O)NC2CCC2)no1 | ? | ? | · | 15.7% | 11.1% | 9.4%
COc1c(C)oc2cc(O)ccc2c1=O | -6.7% | 6.4% | 15.4% | 0.7% | 2.5% | -0.9%
COCc1cc(C)nc2oc(C(=O)c3ccccc3)c(N)c12 | 0.9% | 16.9µM* | 9.7% | -1.3% | 3.4% | 4.4%
COc1ccc(/C=C/C(=O)Nc2cccc(S(=O)(=O)N3CCOCC3)c2)cc1OC | 20.6µM* | ? | · | -3.1% | -4.5% | -1.7%
CCOC(=O)C1OC1c1ccccc1 (stereo not drawn) | · | · | -6.2% | · | · | ·
O=C1CN(C(=O)c2ccc(S(=O)(=O)N3CCCCC3)cc2)C(c2ccc(F)cc2)c2cc(Br)ccc2N1 (stereo not drawn) | · | -4.8% | -0.9% | · | · | ·
CCOC(=O)c1c(C)[nH]c(C(=O)C(C)Sc2ccc(Cl)cc2)c1C (stereo not drawn) | ? | 26.9µM* | 1.9% | 13.6% | ? | 0.7%
CCOC(=O)c1nc2sc3c(c2c(=O)[nH]1)CCCC3 | 0.5% | 19µM* | 3.0% | 0.8% | -1.1% | -6.0%
COC(=O)c1cnc(SCc2ccc(Cl)cc2)n1C | ? | ? | · | 21.0% | ? | 9.8%
COc1ccc(-c2onc(C)c2C)cc1S(=O)(=O)N1CCc2ccccc21 | · | -6.4% | · | · | · | ·

Assay outcomes as filed in PubChem.
